# Hits are enriched below; roughly 7.5% of the tested compounds scored in any of these assays.
# HCMV antiviral = qHTS Assay for inhibitors of the human cytomegalovirus (HCMV); activity change, negative = inhibition, % at 57.5 µM; actives 4.5% (n = 410,000); AID 1259415, 2018; HFF cells, HCMV-luciferase reporter, 72 h; active compounds read low; in the data active = activity change below about -60%; inconclusive = no clear call, values can overlap the other calls; inactive = above about -39%
#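 Screen run at 2 compound doses on HFFs infected with reporter HCMV, MOI 1 PFU/cell. Luciferase activity from cell lysates at 72 h post infection gave inhibition relative to buffer-only and Salinomycin wells.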
# VACV Venus inh = qHTS for Stage-Specific Inhibitors of Vaccinia Orthopoxvirus: Venus Reporter Primary qHTS; Vaccinia virus Venus reporter expression, fluorescence; Potency, µM (top dose mostly 36.5 µM), for the others: top-dose activity change, negative = inhibition, actives largely listed as inhibitors; actives 0.46% (n = 330,000); calls by dose curve; tested in A549 cells; note: potency is the fitted concentration of half-maximal effect; nearly all actives have a fitted effect of over 30% in size
# Vaccinia mCherry = qHTS for Stage-Specific Inhibitors of Vaccinia Orthopoxvirus: mCherry Reporter Primary qHTS. Vaccinia virus mCherry reporter infection, fluorescence. Potency, µM (doses to about 36.5 µM), inactives show at the highest dose activity change, negative = inhibition, usual class: inhibitors. actives 0.63% (n = 310,000). AID 720579, 2013; calls by dose curve; tested in A549 cells; note: potency is the fitted concentration of half-maximal effect; nearly all actives have a fitted effect of over 35% in size
# HCV inh = qHTS Assay for Inhibitors of Hepatitis C Virus (HCV) | actives 3.4% (n = 340,000) | Huh7.5.1 HCVcc-Cre infection, luciferase reporter, 44 h | Potency, µM (doses to about 41.8 µM), without a hit: top-dose activity change, negative = inhibition, most hits filed as inhibitors; note: potency is the fitted concentration of half-maximal effect
#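 Compounds are dispensed onto cells plated 4 h earlier at 1,000 per well, with HCVcc-Cre virus (about 0.5 moi) added next. Following 44 h of culture, luminescent signal is measured for 15 sec after 15 min with substrate at room temperature.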
# FBPA Giardia inh = qHTS Assay for Inhibitors of Fructose-1,6-bisphosphate Aldolase from Giardia Lamblia; A8B2U2; purified Giardia FBPA; Potency, µM (series often up to 59.6 µM), without a hit: top-dose activity, negative = inhibition, most hits filed as inhibitors; actives 0.71% (n = 290,000); AID 2451, 2010; note: potency is the fitted concentration of half-maximal effect; nearly all actives have a fitted effect of over 55% in size
# Target sequence (A8B2U2 whole entry, looked up): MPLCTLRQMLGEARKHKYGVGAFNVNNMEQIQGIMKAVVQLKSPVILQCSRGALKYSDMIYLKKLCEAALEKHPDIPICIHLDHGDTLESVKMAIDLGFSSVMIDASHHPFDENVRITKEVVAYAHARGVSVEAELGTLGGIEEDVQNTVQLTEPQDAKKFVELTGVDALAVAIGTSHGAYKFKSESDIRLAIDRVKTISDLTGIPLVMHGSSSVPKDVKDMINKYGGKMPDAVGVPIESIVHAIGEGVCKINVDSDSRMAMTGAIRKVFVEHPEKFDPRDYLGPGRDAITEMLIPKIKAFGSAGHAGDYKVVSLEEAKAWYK
#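 Giardia FBPA (40 nM reagent) was preincubated 10 min at RT with compound (up to 57.5 uM final), then substrate plus GAPDH/TPI/NAD/arsenate coupling system with diaphorase/resazurin was added; resorufin fluorescence (525/598 nm) was read after 20 min.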
# FMDV inh = High Throughput Screening for Foot and Mouth Disease Virus Antivirals. FMDV antiviral cell-based qHTS. Potency, µM (series often up to 57.9 µM), for inactives: at the highest dose activity change, negative = inhibition, hits mostly inhibitors. actives 1.2% (n = 410,000); calls by dose curve; tested in HEK293T cells; note: read-out not given here; potency is the fitted concentration of half-maximal effect; nearly all actives have a fitted effect of over 45% in size
# * hit, by the source's call; i = inactive; ? = inconclusive; / = no result given; + = active, no number; ! = not confirmed by another sample; [ ] = another dose, or the depositor's remark. Unless noted, calls come from the whole dose curve; as a rule, active = well fitted curve in the direction sought with a large enough effect; inconclusive = small, poorly fitted or top-dose-only effect, or another doubt; inactive = no such curve, though single readings can be large; an effect the other way counts as inactive or inconclusive. % is set by controls: 0 for no effect and ±100 for the full control effect.
SMILES,HCMV antiviral,VACV Venus inh,Vaccinia mCherry,HCV inh,FBPA Giardia inh,FMDV inh
CC(=O)c1cccc(NS(=O)(=O)c2ccc(-c3cnc(C4CC4)o3)cc2)c1,-85*,/,/,?,/,-15%
CCCCCCCCC[n+]1cccc2c3ccccc3ccc21,/,11µM*,/,4.5µM*,4%,0%
Cc1c(C(=O)NC(=S)Nc2ccccc2N2CCCC2)cccc1[N+](=O)[O-],-29,-15%,-23%,3.5µM*,-1%,?
C#CCOCCOCCOCCNc1nc(N2CCN(C(=O)CCCCCCCCCCNC(=O)[C@@H](CCSC)n3cc(CCO)nn3)CC2)nc(N2CCN(C(=O)CCCCCCCCCCNC(=O)[C@H](CCCN=C(N)N)n3cc(C[C@@H](C)CC)nn3)CC2)n1,/,10µM*,?,?,/,?
O=C(Nc1cccc(F)c1F)C1CCN(c2ncccn2)CC1,-14,-3%,-11%,/,/,-18%
Cc1cccc(-n2c(/C=C/c3ccccn3)nc3ccccc3c2=O)c1,-101*,/,/,?,2%,?
Cc1cc(C)cc(NC(=O)Cn2nnc3ccccc3c2=O)c1,-14,/,/,13%,5%,-7%
Cc1ccc(CCN=c2c([N+](=O)[O-])nn(-c3ccccc3)n2O)cc1,62,-15%,-16%,-27%,-5%,-21%
Cc1cc(N/N=C/c2ccccc2Cl)nc(NCc2ccccc2)n1,38,?,13µM*,?,0%,?
O=C(/C=C/c1ccccc1)OCCN1C(=O)c2ccccc2C1=O,6,-9%,i,9%,-6%,-2%
Cc1ccc(C(=O)Nc2cccc(C(=O)O)c2)cc1,-1,/,/,15%,-6%,2µM*
C=CCC[C@H](Cc1ccc(F)cc1)C(=O)OC[C@@H](NC(=O)[C@H](CC=C)CC(=O)NCCO)c1ccccc1,-23,-23%,i,12%,/,-15%
COc1ccc(N(CC(=O)Nc2ccc3c(c2)OCO3)S(=O)(=O)c2ccccc2)c(OC)c1,-68*,/,/,?,-10%,39%
COc1cccc(CCNC(=O)c2cnc3sc(N4CCCCCC4)nn3c2=O)c1,1,-20%,-24%,/,/,?
O=C1/C(=C\c2ccc(Cl)c(Cl)c2)CN(C(=O)CCN2CCOCC2)C/C1=C/c1ccc(Cl)c(Cl)c1,-102*,11µM*,?,?,/,3.2µM*
Cc1nc(-c2cccc(NC(=O)c3ccc(Br)o3)c2)cs1,-33,/,/,?,/,26%
Cc1ccccc1OCC(O)Cn1c(SC(C)C)nc2c1c(=O)[nH]c(=O)n2C (stereo not given),6,/,/,-26%,-12%,?
CCN(CC)c1ccc(/C=N/NC(=O)Cc2cccs2)c(O)c1,-100*,?,6.3µM*,?,-14%,22%
Cc1nc2c(N=Nc3ccccc3F)c(N)nn2c(N)c1C#N,38,1%,i,-5%,7%,-3%
Clc1ccc(COC(Cn2ccnc2)c2ccc(Cl)cc2Cl)c(Cl)c1 (stereo not given),-61*!,-28%,-9%,?,7%,?
COc1ccc(OC)c(NS(=O)(=O)c2c(C(=O)N3CCCCCC3)c(C)n(C)c2C)c1,?,/,/,17%,-12%,21%
COc1ccc(C(CNC(=O)c2ccc(OCc3c(C)noc3C)cc2)N2CCCC2)cc1 (stereo not given),44,/,/,?,/,-20%
CCc1nn2c(=O)cc(COC(=O)c3cccc(NC(=O)c4ccccc4C)c3)nc2s1,29,-17%,-23%,/,/,-2%
Cc1c(CN2CCOc3ccc(C(C)(O)COc4ccccc4)cc3C2)cnn1C (stereo not given),/,5%,-16%,/,/,-13%
COc1cc(/C=C/C(=O)O[C@H]2[C@H](O[C@@H]3O[C@@H](C)[C@H](O)[C@@H](O)[C@H]3O)[C@@H](O)[C@H](OCCc3ccc(O)c(OC)c3)O[C@@H]2CO)ccc1O,15,-13%,i,22%,/,-13%
SMILES,HCMV antiviral,VACV Venus inh,Vaccinia mCherry,HCV inh,FBPA Giardia inh,FMDV inh
Cc1ccc(CN2CCC(CNC(=O)c3cnn(-c4ccccc4)c3C3CCN(C(=O)OC(C)(C)C)CC3)CC2)cc1,0,-21%,-21%,/,/,-21%
C1=NCCc2c1[nH]c1ccccc21,-95*,-17%[7.34 µM],i[7.34 µM],6%,/,-2%
CC(C)(C)c1nnc(N/N=C/c2cc(Br)ccc2O)n(N)c1=O,-101*,?,2.5µM*,?,5%,22µM*
O=C(NC1CC1)c1cccc(S(=O)(=O)N2CCOCC2)c1,0,/,/,20%,/,0%
C=C1CCC[C@]2(C)C[C@H]3OC(=O)C(CN(Cc4ccc(OC)c(OC)c4)CC(C)O)[C@H]3CC12 (stereo not given in full),-99*,/,/,-27%,9%,?
O=C(OCC(=O)N1CCC(c2ccccc2)=N1)c1ccc(Cl)s1,-16,/,/,5%,/,-11%
COc1cc(C(=O)NCC(c2cccnc2)N2CCc3ccccc32)cc(OC)c1OC (stereo not given),-22,-12%,-6%,/,/,-21%
Oc1ccccc1/C=N/Nc1nc2ccccc2o1,+,?,?,?,13%,5%
CCOc1ccccc1Nc1ncnc2ccc(Br)cc12,-30,-8%,-13%,22µM*,0%,-26%
CCc1noc(C)c1C(=O)Nc1nc2c(C)cc(C)cc2s1,-4,-14%,-5%,11µM*,/,-2%
CC1CCN(C(=O)CN2CCSc3ccccc32)CC1,44,6%,-7%,/,/,-16%
O=C(CNC(=O)c1ccccc1)N/N=C/c1ccc([N+](=O)[O-])o1,-80*,/,/,?,-6%,0%
CCN(Cc1ccc(OC)c(COC)c1)CC1CCCN(CCc2cccc(OC)c2)C1 (stereo not given),-75*,/,/,7.9µM*,6%,-30%
CCCCCCCSc1cc(OC)c(CCNC)cc1OC,-99*,?,/,?,6%,0%
CCC1CSC(Nc2ccc(C(=O)/C=C/c3ccc(OC)c(OC)c3)cc2)=N1 (stereo not given),-101*,?,11µM*,?,7%,25µM*
O=C([O-])c1ccc(-[n+]2c(-c3ccccc3)cc(-c3ccccc3)cc2-c2ccccc2)cc1,18,-1%,i,-1%,/,-23%
CC(Sc1ncn[nH]1)C(=O)c1c(N)n(C)c(=O)n(C)c1=O (stereo not given),25,-9%,-2%,1%,/,-8%
COCC(C)n1c(SCC(=O)Nc2c(C)n(C)n(-c3ccccc3)c2=O)nc2ccccc2c1=O (stereo not given),0,/,/,-11%,/,-25%

# Screens (PubChem)
